Data published in ChEMBL document CHEMBL3988442, “University of Dundee, Small-Polar-MMV Screening Library” (2021).
In all, about 48,000 compounds went through this assay and about 13,000 (27%) showed an effect of 50% or more. This is one part of the list.

Test system: Wolbachia pipientis
Assay: Anti-Wolbachia Cell-Based Screen
Format: functional
Set-up: scale not given: in the data most compounds retested in dose-response had high values
Conditions: 5 µM

Structure (SMILES)	Percent Effect [%]
CCN1N=C(C(=O)N2CCCC(c3nc(C)c(C)s3)C2)CCC1=O (stereo unspecified)	92.25
CCn1cnnc1C1CCN(C(=O)CC(C)n2cccc2)CC1 (stereo unspecified)	-3.98
Cc1cc(C)n(Cc2cc(C(=O)N[C@H]3CCCCNC3=O)n[nH]2)n1	1.384
CN(C(=O)CN1CCCC1c1cnn(C)c1)C1(C#N)CCCCC1 (stereo unspecified)	17.82
CC(C(=O)NCCc1cccs1)N1CCC(n2ccnc2)CC1 (stereo unspecified)	14.05
CCc1cc(=O)[nH]c2nnc(SCC(=O)NC(C)C)n12	9.216
COCCNS(=O)(=O)c1cccc2c1CN(C(=O)c1cnccn1)CC2	-8.732
Cc1ccc(N2CC3(COCCN(Cc4ccccn4)C3)OCC2=O)s1.O=C(O)C(F)(F)F.O=C(O)C(F)(F)F (stereo unspecified)	-3.574
Cn1cnnc1C1CCCN(C(=O)c2n[nH]c3ccccc23)C1 (stereo unspecified)	7.957
CCCN1CC[C@@H]2[C@@H](CO[C@H]2CNC(=O)c2nccn2C)C1.O=C(O)C(F)(F)F	-3.77
O=C(CCN1CCCC1C1CCCCC1)N1CCc2sccc2C1 (stereo unspecified)	3.149
O=C(c1cnccn1)N1CCN2C[C@H](OCC3CC3)C[C@H]2C1	-2.249
CN(C)CC(c1ccccc1)N(C)C(=O)c1cccc(NCC(=O)O)c1 (stereo unspecified)	104.1
CNC(=O)[C@H]1C[C@@H]2CN(S(=O)(=O)c3ccccc3)C[C@@H]2N1C(C)=O	-8.592
c1cnnc(N[C@@H]2CC[C@@H]3CN(Cc4ccc5[nH]ccc5c4)C[C@@H]32)c1	53.89
O=C(O)c1cn(CC2CCCN(c3cnc4ccccc4n3)C2)nn1 (stereo unspecified)	0.3718
c1cnnc(N2CCCC(NCc3ccc(-n4ccnc4)cc3)C2)c1 (stereo unspecified)	2.731
COc1cccc(CN2C[C@@H](F)[C@@H](OCc3nc4cnccc4[nH]3)C2)c1	-9.076
CCOCc1ccccc1NC(=O)NCC(C)(O)c1cc(C)oc1C (stereo unspecified)	-7.22
CN(C)Cc1ccc(C2CCCCN2C(=O)c2cccc(CO)n2)cc1 (stereo unspecified)	7.792
NC(=O)CCN(C(=O)CSc1ccc(F)cc1)c1ccc(F)cc1	-8.487
COCC1CN(c2ncc(F)cn2)Cc2cnn(C)c21.O=C(O)C(F)(F)F.O=C(O)C(F)(F)F (stereo unspecified)	94.8
CCOc1ccccc1-n1c(C2CC2)n[nH]c1=O	101.4
Cc1cccn2c(CNC(C)CCn3cccn3)cnc12 (stereo unspecified)	-12.69

Structure (SMILES)	Percent Effect [%]
O=C(O)C(F)(F)F.O=C(O)C(F)(F)F.c1cc(CN2CCC3(CC2)CC(N2CCCC2)CO3)co1 (stereo unspecified)	-12.83
Cc1ccc(C(=O)N2CCc3ncnc(C)c3CC2)cn1	-9.03
Cc1cc(CN(C)Cc2ncc(C(C)(C)C)o2)no1	71.54
CN(C(=O)COc1ccc(F)cc1)[C@@H]1CC[C@@H](n2ccnc2)[C@@H]1O	128.1
CCn1c(N)nc2cc(C(=O)N3CCC(N4CCCC4)CC3)cnc21	-1.571
CC(C)c1nnc2n1CCN(CCCS(=O)(=O)c1ccccc1)C2	-6.679
COc1cccc(CCC2CCCN(C(=O)c3ccc(=O)n(C)n3)C2)c1 (stereo unspecified)	-50.16
CC(C)(CO)Nc1cc(-c2cn[nH]c2)ncn1.Cl	116.8
CN(C)CCNC(=O)c1cc2n(n1)CCN(C(=O)c1ccco1)C2	-13.42
COc1cccc(-c2ccnc3nc(N4CCCCC4)[nH]c(=O)c23)c1	120.5
COCCOc1ncccc1C(=O)N(C)c1ccc(OC)nc1	-5.142
Fc1cccc(-c2n[nH]cc2-c2nc(CN3CCOCC3)no2)c1	25.75
Cc1cc(C)n(C2CCCN(C(=O)CN(C)C3CC3)C2)n1 (stereo unspecified)	-13.37
Cc1ncsc1-c1nnc(C2CCN(CC3CCCCC3)CC2)o1	-4.118
COc1ccc(CNC(=O)NCCc2nc(C)c(C)s2)cn1	-8.722
CN1CCC(Cc2cc(N(C)C)ncn2)C1 (stereo unspecified)	110.8
CC(C)(C)OC(=O)N1CCC[C@H](NCC2CCOCC2)C1	-10.59
CC1=N[C@@]2(CC[C@@H]3CN(Cc4ccccc4C)C[C@@H]32)C(=O)N1CC1CC1.O=C(O)C(F)(F)F	101.1
Cc1ccc(C(=O)N2CC(=O)N(Cc3ccco3)CC(O)C2)cc1 (stereo unspecified)	118.6
COC(=O)NCC(=O)N1CCCn2nc(CN3CC[C@H](F)C3)cc2C1	-5.697
O=C(C1CCOC1)N1Cc2ccccc2OC2(CCOCC2)C1 (stereo unspecified)	110.4
Cc1cc(N(C)C)nc(N2CCn3c(nnc3C(C)C)C2)n1	-5.2
COc1ccc(F)c(CN2CCCC(c3cc(O)nc(C)n3)C2)c1 (stereo unspecified)	108.4
O=C(NCc1ccccn1)[C@@H]1COC[C@H]2CN(c3ncccn3)C[C@H]21.O=C(O)C(F)(F)F.O=C(O)C(F)(F)F	-2.042

Structure (SMILES)	Percent Effect [%]
O=C(CN1CCCCC1Cn1cncn1)NC1CCN(C2CC2)CC1 (stereo unspecified)	-6.056
CCCS(=O)(=O)N1Cc2nccn2CC(CN(C)C)C1.O=C(O)C(F)(F)F (stereo unspecified)	-8.912
CC(C)C(C(=O)N1CCC2(CC1)CN(C)C(=O)O2)c1ccccc1 (stereo unspecified)	-0.7993
COc1ccc(C(=O)NC2CC2)c(OC2CCN(C3CCC3)CC2)c1	0.9223
CC(C)n1cc(CN2CCCN(C(=O)C(C)n3cncn3)CC2)cn1 (stereo unspecified)	115.2
CNS(=O)(=O)c1cccc(C(C)NCc2ccccc2)c1 (stereo unspecified)	-4.826
COCCNc1ccccc1CNC(=O)NCc1cnc(C)s1	-0.4507
N#Cc1cccc(S(=O)(=O)NC(=O)COCC(F)(F)F)c1	-9.311
CCOC(=O)[C@]12CCCN(Cc3cccs3)C[C@H]1CN(CCOC)C2.O=C(O)C(F)(F)F.O=C(O)C(F)(F)F	131.5
Cc1nc(C2CCCN2C(=O)CCCn2cncn2)no1 (stereo unspecified)	100.4
O=C(CCN1C[C@@H]2CC[C@H]1C2)N1CCN(c2cccc(Cl)c2)C(=O)C1	108.3
CCc1noc(C)c1C(=O)NCc1ccccn1	-15.45
Cl.c1cc(CNCc2ccc3c(c2)CCO3)cc(N2CCOCC2)n1	-6.468
COC[C@H]1CCC[C@H]1Nc1ncnc2c1CCNCC2	95.23
Cc1ccnc(Cn2cc(-c3cccc(C(C)N(C)C)c3)nn2)c1 (stereo unspecified)	12.93
O=C(CN1CCOCC1)N1CCN(C2CCc3ccc(F)cc32)CC1 (stereo unspecified)	-10.71
O=C(NCCCn1ccnc1)NCC(c1ccco1)N1CCCCC1 (stereo unspecified)	152.2
O=S(=O)(c1cc2ccccc2o1)N1CCCC1	-2.177
CCOCC1CC2(CCN(C(=O)C3CCSCC3)CC2)CO1 (stereo unspecified)	-12.12
Cc1nccn1-c1ccc(C(C)NCc2ncc[nH]2)cc1 (stereo unspecified)	-20.7
Cc1noc(C2CCN(C(=O)c3ccc(N(C)C)nc3)CC2)n1	-12.04
CCN(CC)C(=O)CNC(=O)c1c[nH]c2ccc(OC)cc12	-4.616
Cc1cnn(CC2CN(CC(=O)Nc3sccc3C#N)CCO2)c1 (stereo unspecified)	-6.28
